Source: PubChem BioAssay AID524 (The Scripps Research Institute Molecular Screening Center, 2006)
About 95 (0.1%) of roughly 65,000 compounds were called active.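 The calls were made as follows: active = inhibition above the screen-wide mean inhibition plus 3 SD (cut at about 21% in these data); inactive = the rest.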 Only a selection was taken, and actives are over-represented in it overall.

What follows are compounds tested against cAMP-dependent protein kinase catalytic subunit alpha (Homo sapiens) (UniProt P17612) (assay: inhibitors of human PKA kinase activity, primary screen, biochemical, ATP-depletion luminescence, Kemptide substrate (AID 524)). Settings: PKA Kemptide phosphorylation, Kinase-Glo ATP luminescence; at 6 µM; stronger effect = higher value.

inhibition, inactive:
c1ccc(CCc2nc(-c3ccncc3)no2)cc1 6.7%
CCOC(=O)C(CC)Sc1ncnc2c1nnn2-c1ccc(F)cc1 (stereo not drawn) 11.3%
COc1ccccc1Cn1c(=S)[nH]c2cc(C(=O)N3CCN(C)CC3)ccc2c1=O 4.3%
Cc1cccc(OCc2nnc(SCc3nc4cc(C(F)(F)F)ccc4c(=O)[nH]3)o2)c1 3.4%
CCCOc1ccc(Cn2c(O)cc(=O)[nH]c2=O)cc1 7.5%
Cc1nc(NC(=O)C23CCC(C)(C(=O)O2)C3(C)C)sc1C (stereo not drawn) 1.8%
Cc1ccc(-n2nc3c(c2NC(=O)CCC2CCCCC2)CS(=O)C3)cc1 (stereo not drawn) -4.5%
Cc1nc2ccc(S(=O)(=O)NCC(=O)NCCN3CCCCC3C)cc2s1 (stereo not drawn) -5.1%
CN(C)S(=O)(=O)c1ccc(Oc2ccc(S(=O)(=O)N(C)C)cc2)cc1 9%
CCn1c(=O)cc(OCC(=O)NCCCN2CCN(c3cccc(Cl)c3)CC2)c2ccccc21 9.2%
CCOC(=O)C1CCN(C(=O)Cn2cc(C#N)c3ccccc32)CC1 4.3%
COc1cc(Cl)c(S(=O)(=O)n2cnc(C)c2)cc1Cl 4.9%
CCCCCN(C(=O)NC(=O)Nc1ccccc1OC)S(C)(=O)=O 8.1%
O=C(Cn1c(=O)n(Cc2ccco2)c(=O)c2ccccc21)NCC1CCCO1 (stereo not drawn) 7.1%
O=C(CSc1nnc(-c2ccccn2)n1-c1ccccc1)Nc1ccc2c(c1)OCO2 5.1%
O=C(Nc1cccnc1)c1noc2c1CCCCC2 -2.8%
O=C1c2ccccc2C(Nc2ccc3c(c2)OCCO3)N1Cc1ccco1 (stereo not drawn) -9.3%
CC(C)C(C(=O)NC1CCCCC1)N(CC1CCCO1)C(=O)CNS(=O)(=O)c1ccc(F)cc1 (stereo not drawn) 4.8%
O=C(Nc1ccc(S(=O)(=O)N2CCCC2)cc1Cl)C1=COCCO1 -4.1%
O=C(Nc1nc2cc3c(cc2s1)OCCO3)c1cccc(S(=O)(=O)N2CCOCC2)c1 6.2%
COC(=O)CCSc1nccn1Cc1ccccc1 1.3%
CCN(c1ccccc1)S(=O)(=O)c1ccc(N)cc1 9%
COc1ccc(CCN=C2SCC(=O)N2C)cc1OC 5.5%
O=C(NCC1CCCO1)C(C(=O)c1ccccc1)n1cc(Cl)ccc1=O (stereo not drawn) 1.8%
O=S(=O)(NCc1cccnc1)c1ccc(Br)s1 -2.9%
N#Cc1ccc(COC(=O)Cn2nnc(-c3ccccc3)n2)cc1 10.9%
CCOC(=O)c1c(NC(=O)CSc2nnc(C)c(=O)[nH]2)sc2c1CCC2 0.8%
CN1C(=O)c2ccccc2C(C(=O)NCCCN2CCCC2)C1c1c[nH]c2ccccc12 (stereo not drawn) 2.4%
Cc1cc(NC(=O)c2cccc(N3C(=O)CCC3=O)c2)no1 -4%
CCN(CC)CCN1C(=O)C(=O)/C(=C(/O)c2ccccc2)C1c1ccccc1F (stereo not drawn) -5.4%
COc1cccc(N2CC(C(=O)Nc3c(C)cccc3C)CC2=O)c1 (stereo not drawn) 4.7%
CC(=O)NC1CC2CCCC(C1)N2CC(=O)Nc1ccccc1 (stereo not drawn) 6%
CS(=O)(=O)N(CC(=O)N1CCOCC1)c1ccc2c3c(cccc13)CC2 10.1%
O=S(=O)(Nc1nccs1)c1ccc2c(c1)OCCO2 6.4%
O=C1NC(c2cc3c(cc2Cl)OCO3)Oc2ccccc21 (stereo not drawn) -12.4%
CC(NC(=O)c1ccc(Cl)cc1)C(=O)N1CCCCC1 (stereo not drawn) 8.7%
O=C(C1CC1)N1CCN=C1SCc1ccc(Cl)cc1 6.8%
O=C(CSc1nnc(-c2ccoc2)o1)N1CCOCC1 -16.1%
CCOc1ccc(C(=O)Nc2cc(OC)ccc2OC)cc1 -1.4%
CCCCn1c(SCC(=O)N2CCC(C(=O)OCC)CC2)nc2cc(S(N)(=O)=O)ccc21 2.4%
CCOC(=O)C1=C(C)NC(=O)N(C(C)=O)C1c1ccc(Cl)cc1 (stereo not drawn) 9.6%
Cc1ccc(C)c(NC(=O)CSc2nnc(Cc3cccn3C)n2-c2ccc(F)cc2)c1 7.2%
CCOc1ccc(NC(=O)N(CCC(C)C)C(C)c2ccco2)cc1 (stereo not drawn) 4.9%
Brc1cccc(-c2nnc3n2CCC3)c1 0.9%
COC(=O)c1nc(NC(=O)c2ccc(Cl)cc2)n[nH]1 5%
Cc1cc(C)c2nc(SCCC#N)nc(C)c2c1 5.1%
Cc1cccc(N2CCN(C(=O)C3CCN(S(=O)(=O)c4cnc[nH]4)CC3)CC2)c1C 9.6%
Cc1nnc(SCC(=O)NCc2cccs2)[nH]c1=O 12.3%
O=C(CSc1nc2ncccc2[nH]1)Nc1ccc2c(c1)OCCO2 -9.5%
O=C(NCc1ccc(Cl)cc1)c1cc2c(nc3sccn32)s1 2.8%
N#C/C=C1\Sc2ccccc2C(=O)N1CC(=O)N1CCN(S(=O)(=O)c2ccccc2)CC1 6.8%
CCCNS(=O)(=O)c1ccc2c(c1)CCCN2C(C)=O 9.1%
O=C(C1CCN(c2nnc(-n3cccc3)s2)CC1)N1CCc2ccccc2C1 -3.8%
CCOC(=O)C1CCN(C(=O)C2CCN(S(=O)(=O)CC)CC2)CC1 0.3%
COCCNC(=S)c1ccc(OC)cc1 5.8%
O/N=C(\c1ccc2c(c1)OCCO2)C1CCCCC1 -0.4%
CC(C)N(C(=O)Cn1c(SCC(=O)N2CCN(c3ccccc3)CC2)nc2ccccc21)C(C)C 7.5%
COc1ccc(C(c2nnnn2Cc2cccs2)N2CCN(c3ccccc3)CC2)cc1OC (stereo not drawn) 7.6%
CC(=O)Cc1nsc(NC(=O)c2ccc(COc3ccc(C)cc3)o2)n1 11.4%
Nc1nc(SCCOc2ccccc2)n[nH]1 11.5%
COc1ccc2[nH]c(=O)c(CN(Cc3nnnn3CCc3ccccc3)CC3CCCO3)cc2c1 (stereo not drawn) -2.5%
CC(C)C(=O)Nc1c(C(=O)c2ccc(F)cc2)oc2ccccc12 2.9%
Cc1cc2ccccc2n2c(SCC(=O)N3CCN(C(=O)c4ccco4)CC3)nnc12 8.5%
COc1ccc(N=Cc2c(O)[nH]c3ccccc23)cc1OC 9.6%
COc1ccc2c(c1)OC(O)(C(F)(F)C(F)F)CC2=O (stereo not drawn) 4.1%
O=C(Nc1nc(-c2ccc3c(c2)OCO3)cs1)c1ccncc1 -1.3%
CN1C(=O)CC(N2CCN(c3ccccn3)CC2)C1=O (stereo not drawn) 0.2%
O=S(=O)(c1cccc(S(=O)(=O)N2CCC(n3nnc4ccccc43)CC2)c1)N1CCCCC1 8.1%
CCc1cccc2c3c([nH]c12)C(CC)(CC(=O)O)OCC3 (stereo not drawn) -6.8%
COC(CCN(C)C)(c1ccccc1)c1ccccc1 9.3%
CCOc1ccc(NC(=O)CSc2nc3c(c(=O)n2-c2ccccc2OC)SCC3)cc1 -2.3%
CCn1c(SCC(=O)Nc2cccc(F)c2)nnc1-c1cc2cc(Br)ccc2o1 10.1%
CCOC(=O)CN1CC23C=CC(O2)C(C(=O)Nc2ccc(F)cc2)C3C1=O (stereo not drawn) 2.5%
CCN1CCN(c2ncnc3c2oc2nc(C)c4c(c23)CC(C)(C)OC4)CC1 0.2%
O=C(Nc1cnccn1)c1cccnc1 9%
Cn1c(=O)[nH]c(=O)c2c1nc(CN1CCN(c3ccccc3F)CC1)n2CCc1ccccc1 1.4%
CCOc1ncccc1C(=O)OCc1cn2cc(Cl)ccc2n1 8.2%
CCOc1ccccc1Nc1nnc(SCc2ccc(C(=O)OC)o2)s1 4.4%
Cc1cccc(-n2c(Cc3cc(=O)[nH]c(=O)[nH]3)nnc2SC(C)C)c1 -8.8%
CCOc1ccccc1Oc1cn[nH]c1-c1ccc(OC)cc1O -1.5%
Cc1cc(C(=O)CC#N)c(C)n1CC(F)(F)F 6%
CCCn1c(SCC(=O)Nc2c(C)cccc2C)nnc1C(C)C 4.9%
CCC(C)n1[nH]c(=O)cc1N (stereo not drawn) -5.4%
CC1=Nn2c(nnc2-c2ccccc2)SC1 4.2%
COc1ccccc1CNC(=O)C1CCN(S(C)(=O)=O)CC1 4.6%
CC1CCCCC1NC(=O)CSc1nnc(N)s1 (stereo not drawn) 5.7%
CCOc1cc(/C=N/n2cnnc2)c(Br)cc1O 6.7%
NC(=O)CCCC1=NS(=O)(=O)c2ccccc2N1 5.7%
Cc1ccc(S(=O)(=O)N2CCC(C(=O)N[C@@H](C)C(=O)NCc3ccccc3)CC2)cc1 1.2%
CCCC(NC(=O)c1ccccc1)c1nc2ccccc2n1Cc1ccc(C(=O)OC)o1 (stereo not drawn) 9.3%
COc1ccc(CN2CC(C(=O)NCCN3CCN(c4ccccc4F)CC3)CC2=O)cc1 (stereo not drawn) -0.3%
O=C(O)Cc1ccc(NC(=O)C2CCCCC2C(=O)O)cc1 (stereo not drawn) 9.2%
CCC(=O)N1CCN=C1SCc1ccc(F)cc1 3.7%
CC1(C)C2CCC1(C)C(OC(=O)CCn1ccnc1)C2 (stereo not drawn) 7.3%
CN(CCc1ccccn1)S(=O)(=O)c1ccc2c3c(cccc13)C(=O)N2 4.5%
O=C(Cc1cccs1)N1CCCC(c2nc(-c3ccc(S(=O)(=O)N4CCCC4)cc3)no2)C1 (stereo not drawn) 8.4%
CCn1ncc(C2=NOC(C(=O)N3CCN(c4ccccc4)CC3)C2)c1C (stereo not drawn) 11.5%
CC(=O)Nc1ccc(S(=O)(=O)NCCc2ccccc2)cc1 2.1%
Cc1ccc2c(c1)C(O)(CC(=O)c1cccnc1)C(=O)N2 (stereo not drawn) 6%
Fc1ccccc1OCCCCn1cncn1 2.8%
CCN(Cc1ccncc1)C(=O)c1cccc(S(=O)(=O)N2CCOCC2)c1 -8.8%
CN(C(=O)c1ccccn1)c1nnc(-c2ccccn2)s1 -0.9%
CCOC(=O)c1sc(NC(=O)CSc2nnc(-c3ccco3)o2)c(C(=O)OCC)c1C -4.6%
